Screen size: about 48,000 compounds; about 13,000 (27%) showed an effect of 50% or more. The list shows a part of the results.
Test system: Wolbachia pipientis
Experiment: Anti-Wolbachia Cell-Based Screen
Type: functional
Parameters: scale not given: in the data most compounds retested in dose-response had high values
Details: 5 µM

Row | Compound | Percent Effect [%]
1 | Cc1n[nH]c(SCC(=O)NC(c2ccncc2)C(C)C)n1 (stereo not given) | 1.831
2 | N#Cc1c(SCCN2CCOCC2)sc2c(O)cc(O)nc12 | 143.1
3 | CN(Cc1cccnc1)C1COC2(CCN(Cc3nccs3)CC2)C1.O=C(O)C(F)(F)F.O=C(O)C(F)(F)F.O=C(O)C(F)(F)F (stereo not given) | 111.1
4 | Cc1nc(C)n(CC2CCCN(c3ccc(C#N)cn3)C2)n1 (stereo not given) | 123
5 | CC(=O)c1cc(C(=O)N2CCC3(CC2)Nc2ccccc2NC3=O)cs1 | 16.29
6 | CCn1c(C2CCN(C(=O)c3cc(C4CC4)on3)CC2)nn(C)c1=O | 94.75
7 | O=C(O)C(F)(F)F.O=C(O)[C@]12CCCN(Cc3ccccc3)C[C@H]1CN(c1ncccn1)C2 | -10.65
8 | Cc1ccc(-c2cn3c(n2)CO[C@@H](CNCc2nccn2C)C3)cc1 | -11.82
9 | OCc1csc(N2CCCN(Cc3ccc(F)cc3)CC2)n1 | 11.91
10 | Cc1cnn(C2CCCN(C(=O)c3ccc(N(C)C)nn3)C2)c1 (stereo not given) | -2.152
11 | Cc1cc(NC2CCN(CC3CCCO3)CC2)n2nc(C)c(C)c2n1 (stereo not given) | 11.1
12 | O=C(CC1CSc2nccc(=O)n21)NCc1ccco1 (stereo not given) | 9.661
13 | O=C(c1csnn1)N1CCCC(n2cncn2)C1 (stereo not given) | 98.21
14 | NC(=O)c1ccc(N2CCCCC2)c(NC(=O)c2cc(Br)ccc2Cl)c1 | 10.69
15 | Fc1cccc(Cl)c1CN1CCC(c2n[nH]c3ncccc23)CC1 | 100.4
16 | O=C(c1ccc[nH]1)N1CCCn2c(CN3CCCCC3)nnc2C1 | 104.7
17 | Cc1cc(C)n(C2CN(C(=O)Cn3c(C)cc(=O)c4ccccc43)C2)n1 | 17.29
18 | N#Cc1ccc(N2CCCC2Cn2cncn2)nc1 (stereo not given) | 6.543
19 | CCN(CC)c1ccc(C2C3=C(COC3=O)Nc3[nH]nc(C)c32)cc1 (stereo not given) | 4.109
20 | CCCN(CCC)C(=O)c1sc(C)nc1C | -0.04444
21 | CC(Cn1cncn1)NC1CCN(Cc2cccc(O)c2)CC1 (stereo not given) | -16.09
22 | Cc1ccc(CNC(=O)NCC(=O)NC(C)(C)C)c(N2CCCC2)c1 | 2.082
23 | Cc1csc(Nc2nccnc2C2CCCN2S(C)(=O)=O)n1 (stereo not given) | 47.35
24 | CC(C)C(=O)N1CCCC12CCCN(C(=O)c1ccno1)C2 (stereo not given) | -3.277

Row | Compound | Percent Effect [%]
25 | CN(C)Cc1ccnc(C2CCCN2Cc2ccncc2)n1 (stereo not given) | -6.271
26 | O=C(C1CC=CC1)N1CCCn2nnc(CNc3ncccn3)c2C1 | 108.6
27 | O=C(O)C1c2nc[nH]c2CCN1CC(c1ccccc1)c1ccccc1 (stereo not given) | -19.87
28 | CCn1ncc2c1CN(C(=O)Cc1ccccn1)CC2COC.O=C(O)C(F)(F)F.O=C(O)C(F)(F)F (stereo not given) | -10.79
29 | Cc1cnn(CC2CCCN2C(=O)c2ccc3[nH]nnc3c2)c1 (stereo not given) | 0.8571
30 | CN1CCN(c2ccc3ccc(C(=O)N4CCCO4)cn23)CC1.O=C(O)C(F)(F)F | 0.4274
31 | COc1c(CNC2CCN(c3ccccn3)CC2)c(C(C)C)nn1C | 112.8
32 | C=C(C)CN1CCC(Nc2nc(C)ns2)CC1 | 3.989
33 | Cc1cc(CNC2CCCN(c3cccnn3)C2)no1 (stereo not given) | 3.501
34 | O=C(CNc1cc2c(cc1Cl)OCCO2)NCC(F)(F)F | 19.2
35 | COCc1ncn2c1CN(S(=O)(=O)c1cccc(F)c1)CC2 | -3.986
36 | CN1C[C@@H](O)[C@]2(CCN(C(=O)c3ccccc3)C2)S1(=O)=O | 126.2
37 | Cc1cccc(C(=O)NCC2CCS(=O)(=O)C2)n1 (stereo not given) | 20.7
38 | CC1(Cc2ccc3c(c2)OCO3)CCCN(S(=O)(=O)N2CCCC2)C1 (stereo not given) | -20.92
39 | CCC(=O)N1CCCC1c1nccnc1Nc1ncccn1 (stereo not given) | -3.342
40 | Cc1ccc(-c2cc(N)c(=O)n(CC(=O)NCC3CCCCC3)n2)s1 | -12.04
41 | CCN(CC)C(=O)[C@@H]1C[C@@H](N)CN1c1nc(N2CCCC2)nc(C)c1C | -2.729
42 | c1ccc2oc(N3CCCC3Cn3cncn3)nc2c1 (stereo not given) | 106.1
43 | Cc1nc[nH]c1-c1c(-c2ccccc2)ncn1C1CCNC1 (stereo not given) | 7.819
44 | Cc1nc([C@H]2C[C@@H]3CCN(C(=O)c4ccnnc4)C[C@H]3O2)sc1C | -5.019
45 | O=C(c1cnc(OCC(F)(F)F)c(Cl)c1)N1CCc2ccc(O)cc2C1 | -3.134
46 | COc1cccc(CCN2C[C@H]3CCNCC[C@H]3S2(=O)=O)c1.O=C(O)C(F)(F)F | 12.24
47 | Cc1c(NC(=O)N(C)CCCc2cnn(C)c2)cnn1C | -9.365
48 | CC(Cn1cccn1)NC(=O)NCCc1ccc(Cl)s1 (stereo not given) | 2.539

Row | Compound | Percent Effect [%]
49 | Cc1ccc(C)c(C(=O)CN2C(=O)c3ccccc3CS2(=O)=O)c1 | -17.22
50 | CC(=O)N1CCCN(C(=O)NCCOc2ccc3c(c2)OCO3)CC1 | 96.11
51 | CN(C(=O)Cc1c[nH]c2ccccc12)C1CCN(c2ccccn2)CC1 | -5.005
52 | Cc1cc(C)n(Cc2cc(C(=O)N3CCCC3c3nccs3)n[nH]2)n1 (stereo not given) | 147.1
53 | NC(=O)CCOc1nc(-c2ccccc2Cl)no1 | -3.331
54 | CC(CNCc1ccncc1)Oc1ccccn1.Cl (stereo not given) | 14.12
55 | COc1cc(OC)cc(N2CCC(NCc3ccsc3)C2=O)c1 (stereo not given) | -5.145
56 | Cc1nccn1C1CCCN(C(=O)c2ccc(N3CCCC3)nn2)C1 (stereo not given) | -4.751
57 | Cc1nccn1CCCN1CCCC(c2ccccc2)C1 (stereo not given) | 96.96
58 | CC(=O)N1CCC(NC2(Cc3cc(CN(C)C)on3)COC2)CC1 | -3.87
59 | CCOCc1ccc(CNC2=NCCCN2)cc1.I | 0.3337
60 | Cc1ccc(F)c(OC2(C(=O)O)CCN(C(=O)c3ccccc3)CC2)c1 | -18.21
61 | Cc1oc(-c2ccc(Cl)cc2)nc1C(=O)NC1=NCCS1 | -49.42
62 | Cc1nn(CC(C)C)c(N(C)C)c1CNCc1ccccc1CO | 116.8
63 | CCn1ccnc1C1CCN(c2ncnc3ccsc23)CC1 | -4.66
64 | COc1cc2c(c(OC)c1OC)CCN(CCn1nc(C)cc1C)CC2 | 72.3
65 | CC(C)(CNC(=O)C1(c2cccc(Br)c2)CCOCC1)C(=O)O | -13.82
66 | O=S(=O)(N[C@H]1CC[C@H]1NC1Cc2ccccc2C1)c1cccnc1 | 1.504
67 | CCC(C(=O)NCc1cc(N2CCOCC2)ncn1)n1cccn1 (stereo not given) | -0.1761
68 | CC(=O)N1CCCN(C(=O)C(C)n2cncn2)CC1 (stereo not given) | 98.01
69 | CN(C)c1ncc2c(O)nc(C3CCNCC3)cc2n1.Cl | 122.5
70 | CSCC1CCCN1CCc1ccncc1 (stereo not given) | 7.935
71 | COCCCNS(=O)(=O)c1cc(Br)sc1C | 2.901
72 | Cc1nnc(CN(C)CC(=O)N2CCCN(C3CCCC3)CC2)n1C | -1.28

Row | Compound | Percent Effect [%]
73 | COCCOc1ccc(S(=O)(=O)Nc2cccnc2O)cc1C | -11.72
74 | CN(C)c1cccc(C(=O)N2CCCc3cc(OC(F)(F)F)ccc32)c1 | 5.74
75 | CC(C)c1nnc(NC(=O)CSCc2cc(=O)n3ccccc3n2)s1 | 114.5
76 | CCc1nnc(CNC2CCCN(Cc3noc(C4CC4)n3)C2)o1 (stereo not given) | 121.7
77 | COc1nn(C)c2c1CCCN(C(=O)c1c[nH]cn1)C2 | -44.84
78 | Cc1cc(CN2CC[C@H]3C[C@H](C(=O)Nc4cccnc4C)O[C@@H]3C2)no1.O=C(O)C(F)(F)F.O=C(O)C(F)(F)F | 0
79 | COc1cc(Cl)c(C)cc1-n1nnc(C(=O)O)c1C | 4.448
80 | CC(C)(CNC(=O)CSc1nnnn1C1CC1)c1ccccc1F | 14.51
81 | CC(NCc1ccc(OCC(N)=O)cc1)c1ccc2c(c1)CCCC2 (stereo not given) | -9.081
82 | O=C(NCc1ccco1)[C@H]1C[C@@H]2CCN(c3ncccn3)C[C@H]2O1.O=C(O)C(F)(F)F | 105.1
83 | c1ccc2oc(N3CCCCC3Cn3cncn3)nc2c1 (stereo not given) | -11.74
84 | CN(C)C(=O)c1cccc(NC(=O)CN2CCCCC2C2OCCO2)c1 (stereo not given) | -9.797
85 | COc1cc(NC(=O)NC2CCOCC2)ccc1N1CCOC1=O | -14.6
86 | Cc1cc(NC(=O)C(C)NCCn2cccn2)no1 (stereo not given) | 7.799
87 | Cc1cc(Nc2ncccn2)nc(C2CCCN(CCO)C2)n1 (stereo not given) | 168.6
88 | CC(C)(C)OC(=O)NC1CCCN(Cc2cccc(O)c2)C1 (stereo not given) | -3.79
89 | Cn1ccnc1CN1CCCN(C(=O)C2(C#N)CCCCC2)CC1 | -11.9
90 | O=C1CN(CC2CC2)Cc2nc(NCCc3ccccn3)sc21 | 91.68
91 | CC(=O)N1C[C@H](c2cc(O)nc(C)n2)[C@@H](c2ccccc2F)C1 | 117
92 | CCN1CCC(N2C[C@H]3OC(=O)N(CCc4cccc(Cl)c4)[C@H]3C2)CC1 | -15.6
93 | C=Cc1ccc(C(=O)N2CCCC(Nc3ccc(F)cc3)C2)cc1 (stereo not given) | -17.89
94 | COc1cccc(C(=O)NCC(c2cccn2C)N2CCCC2)c1OC (stereo not given) | 106.1
95 | CC(C)[C@@H]1CN(C(=O)CN(C)Cc2ccc(F)cc2)C[C@H]1C(=O)O | -17.02
